Source: the supplement of paper PMC11732987, “Enantioselective OTUD7B fragment discovery through chemoproteomics screening and high-throughput optimisation” (Communications Chemistry, 2025)

Tests used:
Test in all cases: log2 ratio of Biotin-Ahx-Ub-VS probe labelling (fragment/DMSO); higher = less target engagement (more negative = stronger competition), active = hit call of the paper (q ≤ 0.05, log2 ratio ≤ -1)
Details in all cases: compound concentration: 200 uM; treatment time: 3 h
[1] = target: T1, USP19 (UniProt O94966)
T1 sequence (whole entry): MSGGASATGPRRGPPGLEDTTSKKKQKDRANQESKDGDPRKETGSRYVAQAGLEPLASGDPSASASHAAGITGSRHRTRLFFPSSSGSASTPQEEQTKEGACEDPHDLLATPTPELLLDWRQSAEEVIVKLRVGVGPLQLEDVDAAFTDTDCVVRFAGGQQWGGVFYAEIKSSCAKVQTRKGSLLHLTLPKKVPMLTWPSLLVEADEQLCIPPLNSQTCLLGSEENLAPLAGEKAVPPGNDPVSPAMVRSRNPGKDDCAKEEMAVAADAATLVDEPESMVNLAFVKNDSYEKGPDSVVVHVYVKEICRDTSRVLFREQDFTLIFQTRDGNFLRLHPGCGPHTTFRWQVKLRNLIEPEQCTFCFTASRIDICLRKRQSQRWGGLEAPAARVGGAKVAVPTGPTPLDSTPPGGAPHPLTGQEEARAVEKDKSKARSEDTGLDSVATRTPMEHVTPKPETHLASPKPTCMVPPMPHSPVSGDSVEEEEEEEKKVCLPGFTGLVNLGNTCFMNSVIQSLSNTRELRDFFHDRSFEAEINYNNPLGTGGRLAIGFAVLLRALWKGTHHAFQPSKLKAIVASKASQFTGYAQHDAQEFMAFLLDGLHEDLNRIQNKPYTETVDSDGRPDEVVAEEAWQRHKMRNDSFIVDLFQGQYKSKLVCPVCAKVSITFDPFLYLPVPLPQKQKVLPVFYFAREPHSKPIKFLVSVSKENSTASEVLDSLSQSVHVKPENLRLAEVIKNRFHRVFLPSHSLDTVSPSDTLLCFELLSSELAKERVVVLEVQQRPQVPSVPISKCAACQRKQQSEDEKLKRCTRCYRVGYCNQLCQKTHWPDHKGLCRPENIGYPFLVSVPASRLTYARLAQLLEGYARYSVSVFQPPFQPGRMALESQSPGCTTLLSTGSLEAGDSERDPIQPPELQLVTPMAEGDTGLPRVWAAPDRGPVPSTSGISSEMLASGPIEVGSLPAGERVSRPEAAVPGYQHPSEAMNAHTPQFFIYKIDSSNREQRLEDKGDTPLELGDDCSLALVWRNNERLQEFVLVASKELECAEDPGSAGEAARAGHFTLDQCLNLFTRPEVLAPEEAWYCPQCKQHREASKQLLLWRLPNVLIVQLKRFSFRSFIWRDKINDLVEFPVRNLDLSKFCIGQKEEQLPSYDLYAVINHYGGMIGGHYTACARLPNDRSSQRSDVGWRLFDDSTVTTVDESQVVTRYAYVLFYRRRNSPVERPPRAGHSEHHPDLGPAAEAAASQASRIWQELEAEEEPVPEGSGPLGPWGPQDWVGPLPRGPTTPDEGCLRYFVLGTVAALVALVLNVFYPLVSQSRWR
Method in brief: (§1)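 The table lists average log2 ratios of fragment over vehicle, from an unpaired t-test on global-median-normalised Spectronaut label-free quantities. Proteins with ≥2 unique peptides were used. Samples were HEK293T lysate (495 µg) treated in triplicate with fragment at 200 µM or vehicle for 3 h, then with Biotin-Ahx-Ub-VS (0.5 µM final) for 1 h, with labelled DUBs NeutrAvidin-enriched and run by diaPASEF LC-MS/MS.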

[2] = target: USP24 (UniProt Q9UPU5)
USP24, sequence (Q9UPU5 whole entry): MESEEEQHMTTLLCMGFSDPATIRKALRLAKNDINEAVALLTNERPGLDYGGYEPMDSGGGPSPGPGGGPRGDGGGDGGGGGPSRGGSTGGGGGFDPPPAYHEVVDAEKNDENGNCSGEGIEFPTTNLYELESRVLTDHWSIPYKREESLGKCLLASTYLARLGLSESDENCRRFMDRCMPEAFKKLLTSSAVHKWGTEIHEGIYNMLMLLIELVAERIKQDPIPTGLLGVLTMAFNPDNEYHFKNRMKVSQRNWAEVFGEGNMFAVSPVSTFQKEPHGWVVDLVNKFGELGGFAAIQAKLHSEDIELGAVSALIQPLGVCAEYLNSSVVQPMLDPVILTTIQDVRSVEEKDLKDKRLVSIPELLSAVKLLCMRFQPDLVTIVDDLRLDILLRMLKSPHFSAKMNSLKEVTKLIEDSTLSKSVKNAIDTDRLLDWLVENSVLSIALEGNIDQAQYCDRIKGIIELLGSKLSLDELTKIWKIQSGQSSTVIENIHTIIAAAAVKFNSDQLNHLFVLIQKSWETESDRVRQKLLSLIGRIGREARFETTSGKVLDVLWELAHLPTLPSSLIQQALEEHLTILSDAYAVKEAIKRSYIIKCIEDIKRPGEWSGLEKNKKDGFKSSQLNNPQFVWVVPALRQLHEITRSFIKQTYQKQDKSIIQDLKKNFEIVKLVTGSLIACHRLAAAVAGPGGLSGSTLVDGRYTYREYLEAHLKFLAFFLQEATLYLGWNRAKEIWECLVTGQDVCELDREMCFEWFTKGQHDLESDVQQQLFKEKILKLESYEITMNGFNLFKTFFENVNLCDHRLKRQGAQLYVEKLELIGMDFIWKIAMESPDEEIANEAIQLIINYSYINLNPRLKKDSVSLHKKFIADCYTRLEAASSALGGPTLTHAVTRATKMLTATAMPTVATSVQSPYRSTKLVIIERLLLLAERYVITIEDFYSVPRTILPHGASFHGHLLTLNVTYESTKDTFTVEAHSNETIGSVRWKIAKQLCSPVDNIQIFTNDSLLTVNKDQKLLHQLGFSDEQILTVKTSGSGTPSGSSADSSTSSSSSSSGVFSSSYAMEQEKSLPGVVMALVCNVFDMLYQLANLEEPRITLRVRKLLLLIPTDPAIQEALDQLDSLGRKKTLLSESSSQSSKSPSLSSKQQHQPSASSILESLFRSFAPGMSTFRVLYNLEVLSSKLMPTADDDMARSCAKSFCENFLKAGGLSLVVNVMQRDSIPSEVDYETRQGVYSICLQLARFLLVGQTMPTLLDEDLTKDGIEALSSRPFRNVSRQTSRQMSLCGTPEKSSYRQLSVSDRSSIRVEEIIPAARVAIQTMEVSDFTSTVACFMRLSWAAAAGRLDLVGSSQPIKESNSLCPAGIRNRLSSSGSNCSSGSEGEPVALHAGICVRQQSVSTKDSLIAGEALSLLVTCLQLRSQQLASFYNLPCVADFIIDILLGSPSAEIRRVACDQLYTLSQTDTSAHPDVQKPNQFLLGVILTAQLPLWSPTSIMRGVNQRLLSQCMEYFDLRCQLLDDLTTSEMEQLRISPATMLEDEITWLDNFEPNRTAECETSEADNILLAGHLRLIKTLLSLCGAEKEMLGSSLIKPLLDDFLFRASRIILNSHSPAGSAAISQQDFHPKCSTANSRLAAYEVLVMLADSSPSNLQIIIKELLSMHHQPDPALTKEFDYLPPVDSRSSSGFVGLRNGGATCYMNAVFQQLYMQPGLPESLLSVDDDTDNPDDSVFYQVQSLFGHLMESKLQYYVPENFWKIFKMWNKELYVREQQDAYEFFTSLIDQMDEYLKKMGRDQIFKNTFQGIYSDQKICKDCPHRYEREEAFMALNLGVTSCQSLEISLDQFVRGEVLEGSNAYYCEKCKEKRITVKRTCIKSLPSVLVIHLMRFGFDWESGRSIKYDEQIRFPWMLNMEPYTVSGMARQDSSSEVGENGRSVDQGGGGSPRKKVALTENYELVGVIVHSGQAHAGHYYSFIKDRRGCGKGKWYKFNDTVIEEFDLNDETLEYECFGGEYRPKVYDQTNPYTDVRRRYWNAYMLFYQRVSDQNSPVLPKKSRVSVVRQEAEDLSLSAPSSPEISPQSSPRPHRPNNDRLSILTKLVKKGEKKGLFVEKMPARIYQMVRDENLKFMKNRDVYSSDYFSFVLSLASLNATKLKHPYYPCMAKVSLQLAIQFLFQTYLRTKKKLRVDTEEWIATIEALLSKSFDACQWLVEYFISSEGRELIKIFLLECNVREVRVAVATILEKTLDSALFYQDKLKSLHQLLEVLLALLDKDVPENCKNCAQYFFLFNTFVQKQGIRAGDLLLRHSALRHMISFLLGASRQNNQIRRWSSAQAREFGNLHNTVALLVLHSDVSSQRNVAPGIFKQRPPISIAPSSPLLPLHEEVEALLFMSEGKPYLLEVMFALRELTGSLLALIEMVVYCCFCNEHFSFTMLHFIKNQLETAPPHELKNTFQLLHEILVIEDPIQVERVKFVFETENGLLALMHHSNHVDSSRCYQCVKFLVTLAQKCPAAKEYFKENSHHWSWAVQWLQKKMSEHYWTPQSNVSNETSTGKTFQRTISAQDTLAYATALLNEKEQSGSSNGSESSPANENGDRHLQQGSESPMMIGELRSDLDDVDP
Method in brief: as §1

[3] = target: T2, USP25 (UniProt Q9UHP3)
T2 sequence (whole entry): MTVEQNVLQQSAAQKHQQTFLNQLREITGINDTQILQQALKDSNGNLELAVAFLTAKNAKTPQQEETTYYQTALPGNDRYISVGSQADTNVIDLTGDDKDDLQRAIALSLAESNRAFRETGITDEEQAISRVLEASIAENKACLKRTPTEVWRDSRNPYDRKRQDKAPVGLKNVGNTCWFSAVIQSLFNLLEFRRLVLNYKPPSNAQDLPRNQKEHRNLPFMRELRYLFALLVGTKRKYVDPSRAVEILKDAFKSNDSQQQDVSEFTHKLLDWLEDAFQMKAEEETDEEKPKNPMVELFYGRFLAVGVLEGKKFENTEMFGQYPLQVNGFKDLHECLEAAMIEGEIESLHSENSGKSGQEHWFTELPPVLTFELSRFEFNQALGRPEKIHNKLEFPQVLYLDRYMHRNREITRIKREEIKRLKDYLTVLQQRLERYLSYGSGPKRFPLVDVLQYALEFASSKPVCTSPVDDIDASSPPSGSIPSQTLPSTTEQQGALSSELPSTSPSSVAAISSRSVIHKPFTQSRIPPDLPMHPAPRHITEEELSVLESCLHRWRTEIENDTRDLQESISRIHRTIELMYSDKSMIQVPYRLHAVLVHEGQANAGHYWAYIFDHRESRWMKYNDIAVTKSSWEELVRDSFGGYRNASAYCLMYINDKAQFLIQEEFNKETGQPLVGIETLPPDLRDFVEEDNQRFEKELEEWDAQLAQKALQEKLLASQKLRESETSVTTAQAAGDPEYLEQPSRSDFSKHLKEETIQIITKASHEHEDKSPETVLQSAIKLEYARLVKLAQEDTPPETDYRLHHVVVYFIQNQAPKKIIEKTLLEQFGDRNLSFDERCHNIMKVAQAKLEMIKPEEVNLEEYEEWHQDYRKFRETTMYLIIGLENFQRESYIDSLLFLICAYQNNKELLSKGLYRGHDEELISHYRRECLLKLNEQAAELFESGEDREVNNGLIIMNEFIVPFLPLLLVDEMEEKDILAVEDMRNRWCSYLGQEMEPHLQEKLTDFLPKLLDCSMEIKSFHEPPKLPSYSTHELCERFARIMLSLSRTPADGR
Method in brief: as §1

[4] = target: T3, USP28 (UniProt Q96RU2)
T3 sequence (whole entry): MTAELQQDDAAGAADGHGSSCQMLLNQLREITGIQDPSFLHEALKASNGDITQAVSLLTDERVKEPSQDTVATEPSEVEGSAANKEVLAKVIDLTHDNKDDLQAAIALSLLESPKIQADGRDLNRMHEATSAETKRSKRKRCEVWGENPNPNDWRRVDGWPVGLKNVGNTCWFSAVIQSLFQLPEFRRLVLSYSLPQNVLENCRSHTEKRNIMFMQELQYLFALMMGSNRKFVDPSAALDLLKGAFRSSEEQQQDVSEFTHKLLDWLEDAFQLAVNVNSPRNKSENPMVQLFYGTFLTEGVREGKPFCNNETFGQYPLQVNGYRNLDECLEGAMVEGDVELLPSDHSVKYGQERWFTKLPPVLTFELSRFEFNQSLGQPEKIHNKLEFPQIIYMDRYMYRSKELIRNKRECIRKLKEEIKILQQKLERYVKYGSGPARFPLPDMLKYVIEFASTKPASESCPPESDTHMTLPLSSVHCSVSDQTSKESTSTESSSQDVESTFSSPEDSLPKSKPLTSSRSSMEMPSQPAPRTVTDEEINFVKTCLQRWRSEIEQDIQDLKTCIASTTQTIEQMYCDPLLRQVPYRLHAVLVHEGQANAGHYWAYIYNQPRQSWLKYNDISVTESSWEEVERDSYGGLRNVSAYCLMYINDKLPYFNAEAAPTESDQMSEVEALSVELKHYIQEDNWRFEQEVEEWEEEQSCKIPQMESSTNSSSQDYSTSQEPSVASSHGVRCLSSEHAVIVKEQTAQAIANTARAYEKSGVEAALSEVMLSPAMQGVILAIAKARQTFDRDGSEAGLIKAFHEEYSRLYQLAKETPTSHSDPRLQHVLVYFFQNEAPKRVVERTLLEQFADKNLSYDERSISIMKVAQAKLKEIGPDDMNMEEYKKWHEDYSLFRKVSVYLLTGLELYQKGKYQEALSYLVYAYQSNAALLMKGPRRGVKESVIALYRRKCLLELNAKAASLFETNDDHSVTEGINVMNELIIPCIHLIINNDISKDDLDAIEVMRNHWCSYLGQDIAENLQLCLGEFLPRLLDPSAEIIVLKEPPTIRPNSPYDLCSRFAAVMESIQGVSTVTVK
Method in brief: as §1

Measured: log2 ratio of Biotin-Ahx-Ub-VS probe labelling

CC(NC(=O)CCl)c1cccc(Cl)c1 (centres undefined)
inactive: [1] -0.35 | [2] -0.342 | [3] -0.639 | [4] -0.845
